21 molecules from PubChem BioAssay (NCATS) can be followed below.

The subject of one assay is Tov-21-G. Kind of assay: Primary qHTS to identify gynecologic anti-cancer compounds using libraries of approved drugs and bioactive compounds (AID 1345084). Further: nearly all actives have a fitted effect of over 55% in size. Further: potency means the concentration at half of the fitted maximal effect. To be noted: Gynecologic cancer cell panel viability, ATPlite luminescence, 48 h; series mostly up to 57.5 µM. Put shortly: (§1)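 Five-point cytotoxicity, 48 h drug exposure at 37 C, 5% CO2, on cells seeded 16 h beforehand. ATP content read by ATPlite luminescence.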
(In general: In qHTS, concentration-response curves come from the screen itself.)

A further assay has as its system astro. The experiment in a line: Drug repurposing screens with cells derived from glioblastoma tumor samples (AID 1345199). Further: nearly all actives have a fitted effect of over 40% in size. Further: potency means the concentration at half of the fitted maximal effect. On activity, negative = cell killing: on the % scale 0 is the no-effect control and ±100 the full control effect. The conditions noted are these: viability, ATP luminescence, 48 h; series mostly up to 45.9 µM. Put shortly: (§2)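 Primary testing used CD133+ neurospheres from four GBM patients, seven concentrations, 48 h exposure and ATP-based viability; confirmation added three slower-growing patient lines.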

Experiment in assay [1]: as above
The conditions noted are these: GBM patient neurospheres viability, ATP luminescence, 48 h. Put shortly: as §2

Another assay concerns PA-1. The experiment in a line: Primary qHTS to identify gynecologic anti-cancer compounds using libraries of approved drugs and bioactive compounds (AID 1345084). Further: nearly all actives have a fitted effect of over 55% in size. Further: potency means the concentration at half of the fitted maximal effect. To be noted: Gynecologic cancer cell panel viability, ATPlite luminescence, 48 h; series mostly up to 57.5 µM. In outline: as §1
The next assay concerns Tov112D. The assay is described as above. The conditions noted are these: Gynecologic cancer cell panel viability, ATPlite luminescence, 48 h; series mostly up to 57.5 µM. In outline:
as §1
A general note: ATP-based viability assays read luminescence as a measure of living cells.

A short description of assay [2]: qHTS assay for small molecule activators of the human pregnane X receptor (PXR) signaling pathway (AID 720659; call rule not given here; further: 0% is about no effect). To be noted: DPX-2 HepG2 CYP3A4-luciferase, 24 h; series mostly up to 92.3 µM.
The target of assay [3] is Nuclear receptor subfamily 1 group I member 2 (Rattus norvegicus) (UniProt Q9R1A7). The experiment in a line: qHTS assay for small molecule activators of the rat pregnane X receptor (rPXR) signaling pathway (AID 651751; call rule not given here; further: 0% is about no effect). The conditions noted are these: rPXR reporter cells, luciferase (One-Glo), 24 h.
Assay [4] can be described thus: qHTS assay to identify inhibitors of the type 1 interferon - major histocompatibility complex class I in skeletal muscle: Counter screen cell viability and HiBit confirmation (AID 1347412). Further: potency means the concentration at half of the fitted maximal effect; nearly all actives have a fitted effect of over 60% in size. To be noted: iHSKM muscle cells + IFN-b, HiBiT or CellTiter-Glo, 24 h; HiBiT. In outline: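 HLA-B*08:01–HiBiT knock-in immortalized human myoblasts (C25cl48) stimulated with 4.0 ng/ml human IFN-beta and dosed with compound in a 12-point 1:3 titration (top final 46 uM). After 24 hrs at 37 C, HiBiT lytic luminescence or CellTiter Glo ATP read out.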

For the next assay, the system named is SKOV3. The experiment in a line: Primary qHTS to identify gynecologic anti-cancer compounds using libraries of approved drugs and bioactive compounds (AID 1345084). Further: nearly all actives have a fitted effect of over 55% in size. Further: potency means the concentration at half of the fitted maximal effect. The conditions noted are these: Gynecologic cancer cell panel viability, ATPlite luminescence, 48 h; series mostly up to 57.5 µM. In outline: as §1
Where [5] appears, read: at 46.1 µM (top of the series), tumour line C.
Where [6] appears, read: at 45.9 µM (top of the series), tumour line B.
Where [7] appears, read: at 45.9 µM (top of the series), tumour line D.
[8] abbreviates: at 46 µM (top of the series), tumour line A.
The mark [9] stands for this setting: at 20 µM (top of the series), tumour line C.
Setting [10] is: at 21.2 µM (top of the series), tumour line B.
Setting [11] is: at 21.2 µM (top of the series), tumour line D.

Where “and” joins values, the source holds several entries; their conditions need not be identical. Equal values may be shown once. Unmarked numbers belong to inactive results. Inconclusive results are not listed. Calls of active or inactive are those of the source. Unless noted, the call rests on the fitted dose curve; in most records, active means well fitted curve in the direction sought with a large enough effect; inconclusive means small, poorly fitted or top-dose-only effect, or another doubt; inactive means no such curve, though single readings can be large; an effect the other way counts as inactive or inconclusive.

Nuclear receptor subfamily 1 group I member 2 (Rattus norvegicus), sequence (Q9R1A7 whole entry, looked up): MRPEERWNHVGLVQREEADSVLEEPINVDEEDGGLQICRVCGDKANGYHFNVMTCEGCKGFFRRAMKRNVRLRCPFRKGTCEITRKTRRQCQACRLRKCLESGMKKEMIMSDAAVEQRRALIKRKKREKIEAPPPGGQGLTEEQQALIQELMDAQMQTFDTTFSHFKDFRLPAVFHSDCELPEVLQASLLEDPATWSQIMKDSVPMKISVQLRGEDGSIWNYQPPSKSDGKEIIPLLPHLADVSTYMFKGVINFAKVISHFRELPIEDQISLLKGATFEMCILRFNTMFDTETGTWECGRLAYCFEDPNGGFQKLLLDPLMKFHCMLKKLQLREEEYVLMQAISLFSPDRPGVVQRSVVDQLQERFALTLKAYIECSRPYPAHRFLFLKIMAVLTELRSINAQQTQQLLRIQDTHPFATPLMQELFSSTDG

Consider `O=C1NCN(c2ccccc2)C12CCN(CCCC(c1ccc(F)cc1)c1ccc(F)cc1)CC2`, for which the Potency result in the assay with Tov-21-G is “inactive”. For the same molecule, the Potency in the assay with astro is 12.6 µM (active).

`CCc1cccc(N(C)C(N)=Nc2cccc3ccccc23)c1`: the Potency result in the assay on Tov-21-G was “inactive”.

For the molecule `COc1cc2c(cc1OC)-c1cc(=Nc3c(C)cc(C)cc3C)n(C)c(=O)n1CC2`, in the assay on astro, the Potency was 17.8 µM (active).

Take `CC(C)COCC(CN(Cc1ccccc1)c1ccccc1)N1CCCC1` (configuration not stated): in the assay on Tov-21-G, the Potency result is “inactive”. The activity, negative = cell killing in assay [1] (setting [5]) is -7.32%. The Potency in assay [1] (tumour line A) was 11.2 µM (active); in assay [1] (tumour line D) it was 11.2 µM (active); in the assay with astro, 35.5 µM (active).

Take `COc1cc(Cc2cnc(N)nc2N)cc(OC)c1OC`: the Potency entry with PA-1, with Tov-21-G, with Tov112D and in the assay with astro was “inactive” throughout. Moreover, the activity, negative = cell killing in assay [1] (setting [6]) was 10.7%; in assay [1] (setting [7]), -9.7%; in assay [1] (setting [5]), -10.9%. In addition, in [2], the call was inactive.

With `CC(=O)Nc1nnc(S(N)(=O)=O)s1`, the Potency result in the assay with PA-1, with Tov-21-G, with Tov112D and in the assay with astro was “inactive” throughout. Further, the activity, negative = cell killing in [1] (setting [6]) was -5.69%; in assay [1] (setting [7]) it was 0.278%; in [1] (setting [8]), 1.18%; in assay [1] (setting [5]), -27.5%. For the same molecule, the max response in assay [3] was 0.356%. Besides, in assay [2], the outcome was inactive.

Take `CC(C)(C)c1ccc(C(=O)CCCN2CCC(OC(c3ccccc3)c3ccccc3)CC2)cc1`: the Potency entry with Tov-21-G and in the assay on Tov112D was “inactive” throughout. Besides, the activity, negative = cell killing in [1] (setting [5]) was -18.9%. For the same molecule, the Potency in assay [1] (tumour line A) is 2.51 µM (active); in [1] (tumour line B) it was 25.1 µM (active); in [1] (tumour line D) it was 5.01 µM (active); in the assay on astro it was 12.6 µM (active).

Regarding `CN(C(=O)CCCOc1ccc2[nH]c(=O)ccc2c1)C1CCCCC1`, the Potency result in the assay with Tov-21-G, in the assay with Tov112D and in the assay on astro was “inactive” throughout. In [1] (setting [6]), the activity, negative = cell killing was -16.8%. Moreover, in assay [1] (tumour line A), the Potency was 11.2 µM (active).

As for `CN/C(=C\[N+](=O)[O-])NCCSCc1ccc(CN(C)C)o1`, the Potency result with PA-1, in the assay on Tov112D and with astro was “inactive” each time. Moreover, the activity, negative = cell killing in [1] (setting [5]) is -1.34%.

With `Cc1nc2ccccn2c(=O)c1CCN1CCC(C(=O)c2ccc(F)cc2)CC1`, the Potency entry in the assay with PA-1, in the assay on Tov-21-G, in the assay on Tov112D and in the assay with astro was “inactive” throughout. The activity, negative = cell killing in [1] (setting [6]) was -22.2%. Besides, the Potency in assay [1] (tumour line A) was 6.31 µM (active).

In the case of `CCNC(=O)N1CCN(CCCC(c2ccc(F)cc2)c2ccc(F)cc2)CC1`, the Potency result in the assay on PA-1, with Tov-21-G, in the assay on Tov112D and with astro was “inactive” throughout.

As for `CN(C)CCOC(=O)COc1ccc(Cl)cc1`, the Potency entry in the assay with PA-1, with Tov-21-G, in the assay with Tov112D and in the assay with astro was “inactive” in each case. Moreover, the activity, negative = cell killing in assay [1] (setting [9]) is -19.3%; in assay [1] (setting [10]), -11.3%; in assay [1] (setting [11]) it was -14.6%.

For the molecule `CNC1(C)C2CCC(C2)C1(C)C` (configuration not stated), the Potency result with PA-1, in the assay on Tov-21-G, in the assay on Tov112D and in the assay on astro was “inactive” in each case. In addition, the activity, negative = cell killing is 1.71% in assay [1] (setting [6]), 0.479% in assay [1] (setting [7]) and 3.06% in assay [1] (setting [5]).

`CCn1nc(C(=O)O)c(=O)c2cc3c(cc21)OCO3`: the Potency result with PA-1, in the assay on Tov-21-G, in the assay on Tov112D and with astro was “inactive” throughout. Moreover, the activity, negative = cell killing in assay [1] (setting [9]) is -1.32%; in [1] (setting [10]), -10.1%; in assay [1] (setting [11]), -5.8%; in assay [1] (at 21.3 µM (top of the series), tumour line A), -22.7%.

In the case of `COCC(=O)O[C@]1(CCN(C)CCCc2nc3ccccc3[nH]2)CCc2cc(F)ccc2[C@@H]1C(C)C`, the Potency entry in the assay with PA-1, with Tov-21-G and in the assay on Tov112D was “inactive” throughout. Also, the Potency with astro was 10 µM (active).

Take `CCN1CCC[C@H]1CNC(=O)c1c(O)c(Cl)cc(Cl)c1OC`: the Potency result with PA-1, with Tov-21-G, in the assay with Tov112D and in the assay with astro was “inactive” each time. For the same molecule, the activity, negative = cell killing in assay [1] (setting [6]) is -11.9%; in assay [1] (setting [7]), 3.21%; in [1] (setting [5]), 9.16%.

For `CCN(CC)CCCN(c1ccccc1)C1Cc2ccccc2C1`, the Potency entry in the assay on PA-1, in the assay with Tov-21-G and with Tov112D was “inactive” in each case. In addition, the Potency with astro was 12.6 µM (active).

For the molecule `NC(=O)N1c2ccccc2C=Cc2ccccc21`, the Potency result with PA-1, with Tov-21-G, in the assay on Tov112D and with astro was “inactive” throughout. The activity, negative = cell killing in assay [1] (setting [6]) is -0.221%; in assay [1] (setting [7]), -27.4%; in assay [1] (setting [8]) it was -32.7%; in assay [1] (setting [5]), -16.6%. For the same molecule, in assay [3], the max response is 5.91% and 3.5%.

Regarding `Nc1ncn([C@@H]2O[C@H](CO)[C@@H](O)[C@H]2O)c(=O)n1`, the values for the Potency (with PA-1; in the assay with Tov-21-G; in assay [4]) were 10 µM (active), 12.6 µM (active) and 14 µM (active), respectively. Besides, the outcome in [2] was inactive.

For `C(=C\c1ccccc1)/CN1CCN(C(c2ccccc2)c2ccccc2)CC1`, the Potency entry with PA-1, in the assay on Tov-21-G, with Tov112D and in the assay on astro was “inactive” in each case. Also, the results for the activity, negative = cell killing in assay [1] (setting [9]), in [1] (setting [10]) and in assay [1] (setting [11]) were -1.05%, -13.5% and -14%, respectively. Further, the Potency in assay [1] (tumour line A) was 7.08 µM (active).

In the case of `Nc1nc(N)c2nc(-c3ccccc3)c(N)nc2n1`, the Potency entry with SKOV3 was “inactive”. Further, the Potency in the assay on Tov-21-G was 20 µM (active); in assay [1] (tumour line A), 12.6 µM (active); in assay [1] (tumour line B), 28.2 µM (active). Besides, the activity, negative = cell killing in [1] (setting [5]) was 0.453%. In addition, in assay [3], the max response is 0.808% and 7.32%.
